The results in this text go back to PubChem BioAssay (NCATS).

The target of experiment [1] is Alpha-galactosidase (Coffea arabica) (UniProt Q42656). Nature of the experiment: Counterscreen for Glucocerebrosidase Inhibitors: qHTS Assay for Coffee Bean alpha-Galactosidase at pH 4.5 (AID 957).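 Further: plate controls were enzyme alone for no effect and no enzyme for full effect.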 Summed up:
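Coffee bean enzyme (2 nM) with 80 uM 4-methylumbelliferyl alpha-D-galactopyranoside in 50 mM citric acid, 0.005% Tween-20, pH 4.5, 20 min at room temperature; compounds 0.7 nM–77 uM. Stopped at pH 10, fluorescence 365/440 nm; AC50 from Hill fits.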
(In general: A counterscreen serves to expose hits that act by an unwanted route or on another target.)

For experiment [2] the target is unchanged. The experiment is described as follows: Counterscreen for Glucocerebrosidase Inhibitors: qHTS Assay for Coffee Bean alpha-Galactosidase at pH 5.9 (AID 998).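 Further: plate controls were uninhibited enzyme for no effect and no-enzyme basal signal for full effect.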 The essentials:
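Compounds were titrated from 0.7 nM to 77 uM against green coffee bean alpha-galactosidase (2 nM) using 80 uM fluorogenic 4-methylumbelliferyl substrate. After 20 min at room temperature, reactions were stopped at pH 10 and read by fluorescence.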

The nature of experiment [3]: Validation screen for inhibitors of Lassa infection (AID 463096; calls by dose curve; further: on the % scale 0 is the no-effect control and ±100 the full control effect).
Experiment [4] can be described thus: Inducers of the Endoplasmic Reticulum Stress Response (ERSR) in human glioma: Validation (AID 504836). Further: 0% is about no effect. The essentials:
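ERSR induction read as luciferase luminescence (Bright-Glo, 10 min at room temperature) in stably transfected human U87-MG glioma cells exposed to compounds for 16 h, using GRP78 as sensor.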

A short description of experiment [5]: qHTS for Inhibitors of the Functional Ribonucleoprotein Complex (vRNP) of Lassa (LASV) Arenavirus: LASV Primary Screen - GLuc reporter signal (AID 1347082; calls by dose curve; tested in HEK293 reporter line; further: on the % scale 0 is the no-effect control and ±100 the full control effect; nearly all actives have a fitted effect of over 60% in size).
A short description of experiment [6]: qHTS for Inhibitors of the Functional Ribonucleoprotein Complex (vRNP) of Lassa (LASV) Arenavirus: Viability assay - alamar blue signal for LASV Primary Screen (AID 1347083; calls by dose curve; tested in HEK293 reporter line; further: on the % scale 0 is the no-effect control and ±100 the full control effect; nearly all actives have a fitted effect of over 80% in size).
Experiment [7] is described as follows: qHTS for Inhibitors of the Functional Ribonucleoprotein Complex (vRNP) of Lymphocytic Choriomeningitis Arenaviruses (LCMV): Viability assay - alamar blue signal for LCMV Primary Screen (AID 1347085; calls by dose curve; tested in HEK293 reporter line; further: on the % scale 0 is the no-effect control and ±100 the full control effect; nearly all actives have a fitted effect of over 80% in size). A general note: Quantitative high-throughput screening tests each substance at several concentrations.
In experiment [8] the target is Nucleoprotein (Lymphocytic choriomeningitis virus (strain Armstrong)) (UniProt P09992). Nature of the experiment: qHTS for Inhibitors of the Functional Ribonucleoprotein Complex (vRNP) of Lymphocytic Choriomeningitis Arenaviruses (LCMV): LCMV Primary Screen - GLuc reporter signal (AID 1347086; calls by dose curve; further: on the % scale 0 is the no-effect control and ±100 the full control effect; nearly all actives have a fitted effect of over 70% in size).
The target in experiment [9] is Ubiquitin carboxyl-terminal hydrolase 2 (Homo sapiens) (UniProt O75604). Nature of the experiment: qHTS Validation Assay for Inhibitors of Ubiquitin-specific Protease USP2a Using CHOP2 as the Reporter (AID 463106). Further: potency means the concentration at half of the fitted maximal effect. The essentials: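 10nM USP2 core + cpd, 30min RT; add 25nM Ub-CHOP2/25nM substrate; 60min RT; FI 485/531nm. Buffer Tris pH 8.0, CaCl2, BME, CHAPS. Norm. to NEM = 100% inhibition; time-zero read flags fluorescent artifacts.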

The target in experiment [10] is DNA polymerase III PolC-type (Bacillus subtilis (strain 168)) (UniProt P13267). The experiment is described as follows: qHTS Validation Assay for the Inhibitors of DNA Replication in Gram-Positive Bacteria (AID 485295). Further: potency means the concentration at half of the fitted maximal effect. Summed up: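 Inhibition of DNA synthesis by the reconstituted PolC holoenzyme, monitored through PicoGreen staining of dsDNA formed from ssM13Gori, dNTPs and NTPs, with compound preincubation and room-temperature reaction.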

In experiment [11] the target is Ubiquitin carboxyl-terminal hydrolase 1 (Homo sapiens) (UniProt O94782). Nature of the experiment: Inhibitors of USP1/UAF1: Pilot qHTS (AID 504865). Further: potency means the concentration at half of the fitted maximal effect; nearly all actives have a fitted effect of over 35% in size. Summed up: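 Enzyme-free wells gave the negative control, while test wells held 1nM USP1/UAF1 preincubated with compound for 15 min at room temperature. Ub-Rho at 150nM final started the reaction, and fluorescence at 480/540 nm was recorded kinetically.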

Experiment [12] can be described thus: HTS Assay for Allosteric Antagonists of the Human D2 Dopamine Receptor: Hit Validation in HTRF (AID 624455).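 Further: stable D1 dopamine receptor cell line scored for blocking the D1 response; on the % scale 0 is the no-effect control and ±100 the full control effect.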 Summed up: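 Hit validation in cells stably expressing the D1 dopamine receptor, run in HTRF format. Compounds were tested for their ability to inhibit the D1-mediated response.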
For orientation: TR-FRET usually uses a lanthanide donor and a delayed reading to cut background.

A short description of experiment [13]: Quantitative high throughput screen for delayed death inhibitors of the malarial parasite plastid, 96 hour incubation (AID 488745). Further: potency means the concentration at half of the fitted maximal effect; nearly all actives have a fitted effect of over 70% in size. Summed up:
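Luciferase-expressing P. falciparum in erythrocytes (2% hematocrit, 0.1% parasitemia) incubated with compound for 96 h at 37 C, 5% CO2, in RPMI 1640 with 0.5% Albumax. Growth inhibition read as decreased luminescence.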

Experiment [14] in a line: Quantitative high throughput screen for delayed death inhibitors of the malarial parasite plastid, 48 hour incubation (AID 488752). Further: potency means the concentration at half of the fitted maximal effect; nearly all actives have a fitted effect of over 65% in size. The essentials:
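Erythrocytes infected with firefly luciferase-expressing P. falciparum (2% hematocrit, 0.1% parasitemia) cultured with compound for 48 h at 37 C, 5% CO2, in RPMI 1640/0.5% Albumax. Growth inhibition read as loss of luminescence.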

In experiment [15] the target is Flap endonuclease 1 (Homo sapiens) (UniProt P39748). The experiment is described as follows: qHTS Validation Assay for the Inhibitors of Human Flap endonuclease 1 (FEN1) (AID 488816). Further: on the % scale 0 is the no-effect control and ±100 the full control effect. Summed up: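 Readings taken at 0 and 15 min after starting the reaction with 50 nM (final) substrate supplied the signal. Compounds had first sat with 10 nM FEN1 reagent for 15 min at room temperature. Values come from Hill-equation concentration-response fits.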

Experiment [16] addresses Chromobox protein homolog 1 (Homo sapiens) (UniProt P83916). Nature of the experiment: qHTS Validation Assay for Inhibitors of HP1-beta Chromodomain Interactions with Methylated Histone Tails (AID 488953).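 Further: loss of AlphaScreen luminescence from HP1-beta binding biotinylated H3K9me3 peptide; on the % scale 0 is the no-effect control and ±100 the full control effect; nearly all actives have a fitted effect of over 50% in size.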 Summed up:
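HP1-beta (50 nM) preformed 30 min with biotinylated H3(1-18)K9me3 peptide (50 nM) in PBS pH 7.4, 0.01% Tween-20. Compounds added for 30 min at room temperature. Complex disruption read by AlphaScreen with streptavidin donor/nickel chelate acceptor beads (10 ug/mL each).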

Experiment [17] is described as follows: qHTS profiling of the MIPE4 collection as inhibitors of Plasmodium falciparum (DD2) proliferation (AID 743345; call rule not given here). The conditions noted are these: P. falciparum Dd2 in erythrocytes, SYBR Green DNA, 72 h; at 28.5 µM (top of the series) unless noted. The essentials:
(§1)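 Erythrocytes infected with P. falciparum (0.3% parasitemia, 2.5% hematocrit) incubated with compounds 72 h at 37 C, 5% CO2. Lysis with saponin/Triton buffer containing SYBR Green I, overnight at room temperature in the dark; DNA fluorescence (485/535 nm) normalised to 0.29 uM artemisinin and DMSO.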

Experiment [18] is described as follows: qHTS profiling of the MIPE4 collection as inhibitors of Plasmodium falciparum (DD2) proliferation (Rep 2) (AID 743346; call rule not given here). The conditions noted are these: P. falciparum Dd2 in erythrocytes, SYBR Green DNA, 72 h; at 28.5 µM (top of the series) unless noted. The essentials: as §1
Experiment [19] is described as follows: qHTS profiling of the MIPE4 collection as inhibitors of Plasmodium falciparum (HB3) proliferation (AID 743347; call rule not given here;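 further: plate controls were DMSO vehicle wells for no effect and artemisinin wells for full effect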). The conditions noted are these: P. falciparum HB3 in erythrocytes, SYBR Green DNA, 72 h; at 28.5 µM (top of the series) unless noted. Summed up:
as §1

The target in experiment [20] is M-phase phosphoprotein 8 (Homo sapiens) (UniProt Q99549). The experiment is described as follows: qHTS Validation Assay for Inhibitors for MPP8 Chromodomain Interactions with Methylated Histone Tails (AID 488949).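 Further: 50 nM MPP8 with 50 nM peptide preformed then compounds added for 30 min; AlphaScreen signal from MPP8 chromodomain bound to biotinylated H3K9me3 peptide; top concentration of the series differs between compounds; on the % scale 0 is the no-effect control and ±100 the full control effect; nearly all actives have a fitted effect of over 55% in size.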 Summed up:
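Chemiluminescent proximity assay: histidine-tag capture via nickel acceptor beads, biotin peptide via streptavidin donor beads. Protein and peptide each at 50 nM, pH 7.4, with 30 min incubations at room temperature for complex formation, compound exposure and bead binding.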

For experiment [21], the target named is Nuclear receptor ROR-gamma (Homo sapiens) (UniProt P51449). The experiment is described as follows: qHTS assay for small molecule antagonists of the retinoid-related orphan receptor gamma (ROR-gamma) signaling pathway (AID 651802).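 Further: luciferase reporter luminescence driven by ROR response element; on the % scale 0 is the no-effect control and ±100 the full control effect; nearly all actives have a fitted effect of over 60% in size.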 The essentials:
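CHO cells with TET-inducible ROR-gamma and RORE-luciferase reporter, dosed then doxycycline-induced. After 16 h at 37C, One-Glo luminescence read; decreased signal indicates antagonism.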

Experiment [22] is described as follows: qHTS Assay for Identifying Gametocytocidal Compounds (AID 743244).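 Further: on the % scale 0 is the no-effect control and ±100 the full control effect; actives lower the fluorescent signal which means gametocytes are killed.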 Particulars: P. falciparum 3D7 stage III-V gametocytes, alamarBlue, 72 h; max response: stronger effect = lower value. The essentials:
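Late gametocytes (III–V), P. falciparum 3D7; 72 h drug, then 24 h alamarBlue; resazurin reduction read by fluorescence.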

Structures are written as SMILES. Inconclusive results are not listed. Active and inactive are the calls of the source. Unless noted, the call rests on the fitted dose curve; in most records, active means well fitted curve in the direction sought with a large enough effect; inconclusive means small, poorly fitted or top-dose-only effect, or another doubt; inactive means no such curve, though single readings can be large; an effect the other way counts as inactive or inconclusive.

Chain of Alpha-galactosidase (Coffea arabica) (Q42656 whole entry, looked up): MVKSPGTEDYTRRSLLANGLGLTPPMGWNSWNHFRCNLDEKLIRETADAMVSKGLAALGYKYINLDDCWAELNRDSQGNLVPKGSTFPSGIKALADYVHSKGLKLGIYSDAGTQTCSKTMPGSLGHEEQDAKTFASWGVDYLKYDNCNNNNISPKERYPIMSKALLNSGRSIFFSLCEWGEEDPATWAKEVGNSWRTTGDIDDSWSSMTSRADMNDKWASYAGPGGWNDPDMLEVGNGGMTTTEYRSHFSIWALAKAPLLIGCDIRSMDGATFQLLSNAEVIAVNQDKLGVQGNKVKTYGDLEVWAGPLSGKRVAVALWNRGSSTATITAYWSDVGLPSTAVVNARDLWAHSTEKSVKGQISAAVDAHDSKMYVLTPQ
Chain of M-phase phosphoprotein 8 (Homo sapiens) (Q99549 whole entry, looked up): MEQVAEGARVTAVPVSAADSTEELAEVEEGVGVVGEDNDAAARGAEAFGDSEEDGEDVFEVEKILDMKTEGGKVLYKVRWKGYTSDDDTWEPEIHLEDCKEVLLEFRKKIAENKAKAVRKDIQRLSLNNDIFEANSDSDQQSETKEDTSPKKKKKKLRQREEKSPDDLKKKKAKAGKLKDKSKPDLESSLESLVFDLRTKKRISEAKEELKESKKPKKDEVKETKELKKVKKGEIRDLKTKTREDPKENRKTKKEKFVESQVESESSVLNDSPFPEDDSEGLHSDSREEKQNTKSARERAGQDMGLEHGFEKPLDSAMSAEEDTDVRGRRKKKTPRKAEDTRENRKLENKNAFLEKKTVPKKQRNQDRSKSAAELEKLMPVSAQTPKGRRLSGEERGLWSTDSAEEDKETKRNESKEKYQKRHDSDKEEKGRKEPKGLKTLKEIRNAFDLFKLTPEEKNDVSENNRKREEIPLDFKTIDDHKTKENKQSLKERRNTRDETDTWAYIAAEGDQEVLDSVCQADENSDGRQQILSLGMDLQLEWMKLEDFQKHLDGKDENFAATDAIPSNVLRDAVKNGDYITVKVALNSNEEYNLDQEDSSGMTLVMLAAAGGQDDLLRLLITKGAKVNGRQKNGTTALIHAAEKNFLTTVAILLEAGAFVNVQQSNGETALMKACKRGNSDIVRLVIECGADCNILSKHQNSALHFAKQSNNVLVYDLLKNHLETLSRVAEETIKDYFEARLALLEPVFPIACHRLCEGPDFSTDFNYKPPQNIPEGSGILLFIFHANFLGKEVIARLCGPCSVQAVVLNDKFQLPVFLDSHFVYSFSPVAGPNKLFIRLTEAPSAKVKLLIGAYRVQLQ
Chain of Flap endonuclease 1 (Homo sapiens) (P39748 whole entry, looked up): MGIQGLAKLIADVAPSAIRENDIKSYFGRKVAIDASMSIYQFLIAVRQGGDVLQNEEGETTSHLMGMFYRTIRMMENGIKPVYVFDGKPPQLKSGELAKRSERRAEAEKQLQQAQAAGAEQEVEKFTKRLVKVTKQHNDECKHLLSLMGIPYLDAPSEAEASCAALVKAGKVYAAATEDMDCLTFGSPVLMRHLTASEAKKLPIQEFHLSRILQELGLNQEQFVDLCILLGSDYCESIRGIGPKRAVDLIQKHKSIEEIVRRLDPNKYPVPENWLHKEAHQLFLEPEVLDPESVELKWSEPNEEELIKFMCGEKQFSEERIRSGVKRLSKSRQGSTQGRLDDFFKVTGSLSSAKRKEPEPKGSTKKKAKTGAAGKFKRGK
Chain of Nuclear receptor ROR-gamma (Homo sapiens) (P51449 whole entry, looked up): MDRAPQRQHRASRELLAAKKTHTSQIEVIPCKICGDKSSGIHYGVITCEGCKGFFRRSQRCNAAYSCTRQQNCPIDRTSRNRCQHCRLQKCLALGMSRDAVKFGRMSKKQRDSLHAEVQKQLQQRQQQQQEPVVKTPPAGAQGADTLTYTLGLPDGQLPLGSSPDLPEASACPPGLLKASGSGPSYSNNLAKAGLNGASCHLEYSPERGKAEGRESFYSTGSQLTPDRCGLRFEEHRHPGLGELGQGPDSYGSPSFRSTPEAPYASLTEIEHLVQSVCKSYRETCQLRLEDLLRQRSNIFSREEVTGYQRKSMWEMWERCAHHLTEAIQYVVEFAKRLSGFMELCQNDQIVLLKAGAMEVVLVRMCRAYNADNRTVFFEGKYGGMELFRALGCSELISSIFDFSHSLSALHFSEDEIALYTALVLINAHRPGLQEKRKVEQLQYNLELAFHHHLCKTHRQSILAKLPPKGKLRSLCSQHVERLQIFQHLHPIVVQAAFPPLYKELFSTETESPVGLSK
Chain of Nucleoprotein (Lymphocytic choriomeningitis virus (strain Armstrong)) (P09992 whole entry, looked up): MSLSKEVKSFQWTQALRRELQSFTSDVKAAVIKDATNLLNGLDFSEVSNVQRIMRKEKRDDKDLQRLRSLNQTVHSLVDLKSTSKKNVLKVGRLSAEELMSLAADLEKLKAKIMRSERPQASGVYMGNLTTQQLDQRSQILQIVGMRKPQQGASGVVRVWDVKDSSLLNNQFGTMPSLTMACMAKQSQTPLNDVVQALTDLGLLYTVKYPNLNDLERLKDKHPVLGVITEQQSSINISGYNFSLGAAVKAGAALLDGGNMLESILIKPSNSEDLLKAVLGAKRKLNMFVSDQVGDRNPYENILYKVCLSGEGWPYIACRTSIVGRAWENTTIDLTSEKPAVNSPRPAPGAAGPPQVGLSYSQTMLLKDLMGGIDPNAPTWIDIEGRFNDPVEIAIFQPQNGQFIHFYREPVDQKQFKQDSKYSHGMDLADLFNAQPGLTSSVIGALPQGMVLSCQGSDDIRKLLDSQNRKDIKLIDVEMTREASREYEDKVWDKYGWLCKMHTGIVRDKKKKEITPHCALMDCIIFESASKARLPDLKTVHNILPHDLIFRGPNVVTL
Chain of Ubiquitin carboxyl-terminal hydrolase 1 (Homo sapiens) (O94782 whole entry, looked up): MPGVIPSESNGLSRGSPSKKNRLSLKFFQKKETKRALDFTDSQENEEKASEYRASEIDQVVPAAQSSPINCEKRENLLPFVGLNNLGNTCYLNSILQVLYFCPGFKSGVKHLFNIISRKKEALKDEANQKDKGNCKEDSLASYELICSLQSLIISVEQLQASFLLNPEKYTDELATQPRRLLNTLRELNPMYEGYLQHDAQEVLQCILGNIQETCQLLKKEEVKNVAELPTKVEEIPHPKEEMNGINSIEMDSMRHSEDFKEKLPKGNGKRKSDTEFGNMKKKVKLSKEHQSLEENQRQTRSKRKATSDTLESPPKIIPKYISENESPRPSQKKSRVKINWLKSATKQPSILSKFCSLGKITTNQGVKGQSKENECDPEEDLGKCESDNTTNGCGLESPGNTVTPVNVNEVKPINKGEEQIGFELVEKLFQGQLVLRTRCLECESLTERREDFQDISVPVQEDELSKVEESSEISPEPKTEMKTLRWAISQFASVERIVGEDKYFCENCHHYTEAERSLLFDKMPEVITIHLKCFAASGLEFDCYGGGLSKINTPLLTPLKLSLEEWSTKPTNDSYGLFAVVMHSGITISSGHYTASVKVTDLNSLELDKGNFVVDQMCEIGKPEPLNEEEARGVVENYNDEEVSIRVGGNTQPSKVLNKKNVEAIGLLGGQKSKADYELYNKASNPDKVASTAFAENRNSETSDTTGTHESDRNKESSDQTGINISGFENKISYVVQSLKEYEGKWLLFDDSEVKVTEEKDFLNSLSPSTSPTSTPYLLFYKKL
Chain of Ubiquitin carboxyl-terminal hydrolase 2 (Homo sapiens) (O75604 whole entry, looked up): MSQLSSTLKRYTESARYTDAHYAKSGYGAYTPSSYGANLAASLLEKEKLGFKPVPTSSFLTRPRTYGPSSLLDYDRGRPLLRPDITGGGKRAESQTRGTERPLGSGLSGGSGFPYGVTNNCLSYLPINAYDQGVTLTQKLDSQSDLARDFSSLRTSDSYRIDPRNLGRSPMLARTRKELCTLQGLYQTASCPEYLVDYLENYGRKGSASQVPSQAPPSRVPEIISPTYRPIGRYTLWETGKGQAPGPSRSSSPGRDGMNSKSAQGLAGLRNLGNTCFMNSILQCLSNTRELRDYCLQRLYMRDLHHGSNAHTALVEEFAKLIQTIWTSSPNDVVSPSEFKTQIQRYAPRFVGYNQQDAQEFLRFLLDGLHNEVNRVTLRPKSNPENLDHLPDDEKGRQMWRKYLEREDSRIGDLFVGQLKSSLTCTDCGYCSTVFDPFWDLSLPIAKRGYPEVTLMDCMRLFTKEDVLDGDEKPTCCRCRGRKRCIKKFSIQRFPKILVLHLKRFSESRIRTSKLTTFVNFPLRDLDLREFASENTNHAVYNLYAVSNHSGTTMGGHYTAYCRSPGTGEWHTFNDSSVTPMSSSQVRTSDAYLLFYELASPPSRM
Chain of Chromobox protein homolog 1 (Homo sapiens) (P83916 whole entry, looked up): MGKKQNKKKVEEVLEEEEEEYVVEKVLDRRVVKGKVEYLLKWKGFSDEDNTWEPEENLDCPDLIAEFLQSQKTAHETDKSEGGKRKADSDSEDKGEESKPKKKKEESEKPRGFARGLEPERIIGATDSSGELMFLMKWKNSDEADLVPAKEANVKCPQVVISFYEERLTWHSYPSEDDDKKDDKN

For `NC(N)=NC(N)=Nc1cccc(Cl)c1`, the molecule was classed as inactive in experiment [1], in experiment [2] and in experiment [4]. For the same molecule, the Potency entry in experiment [3], in experiment [5], in [6], in experiment [7] and in experiment [8] was “inactive” throughout.

Take `N.N.N.N.N.N.N.N.N.N.N.N.N.N.O.O.[Ru+4].[Ru+5].[Ru+5]`: the Potency was 14.7 µM (active) in [9], 16.8 µM (active) in experiment [10] and 44.7 µM (active) in experiment [11]. Besides, in [12], the molecule was classed as inactive.

For `CN1CCc2cccc3c2C1Cc1ccc(O)c(O)c1-3` (centres undefined), the Potency in experiment [13] was 2.94 µM (active); in experiment [14], 3.7 µM (active).

As to `CN[C@H](CC(C)C)C(=O)N[C@H]1C(=O)N[C@@H](CC(N)=O)C(=O)N[C@@H]2C(=O)N[C@H]3C(=O)N[C@H](C(=O)N[C@H](C(=O)O)c4cc(O)cc(O)c4-c4cc3ccc4O)[C@H](O)c3ccc(c(Cl)c3)Oc3cc2cc(c3O[C@@H]2O[C@H](CO)[C@@H](O)[C@H](O)[C@@H]2O[C@H]2C[C@](C)(N)[C@H](O)[C@H](C)O2)Oc2ccc(cc2Cl)[C@H]1O`, the Potency entry in [15] and in experiment [16] was “inactive” each time. Moreover, the parasite growth remaining, % of DMSO control (lower = more inhibition) in experiment [17] is 104%. Further, the parasite growth, % of control (lower = inhibition) in [18] was 150%. The molecule further yielded a growth, % of control in [19] of 704%.

In the case of `O=C(O)CC1CC(c2ccccc2)=NO1` (centres undefined), the Potency result in experiment [15] is “inactive”.

With `C[C@]12C=CC(=O)C=C1CC[C@@H]1C2=CC[C@]2(C)[C@@H](C(=O)CN3CCN(c4cc(N5CCCC5)nc(N5CCCC5)n4)CC3)CC[C@@H]12`, the Potency entry in experiment [20] was “inactive”.

With `Nc1ncnc2c1ncn2[C@@H]1O[C@H](COP(=O)(O)CP(=O)(O)OP(=O)(O)O)[C@@H](O)[C@H]1O`, the Potency result in experiment [20] is “inactive”.

`CN1CCC[C@H]1c1cccnc1`: the Potency result in experiment [21] is “inactive”. The max response in [22] is 8.91% (inactive).
